# PubChem BioAssay AID1051 (The Scripps Research Institute Molecular Screening Center, 2008)
# The campaign covered roughly 99,000 compounds. About 340 (0.34%) were called active. The list comes from a sample in which actives are over-represented; it also holds similar structures and randomly drawn compounds. Values without a mark were called inactive. Rule as the data show it: active = TR-FRET ratio above about 2300; inactive = the rest.
# Experiment: TR-FRET detection interference compounds, primary screen, artefact control for PPARgamma SRC-1 recruitment agonists, biochemical, TR-FRET emission ratio (AID 1051)
# Settings: TR-FRET detection artefact counter-screen, at 8 µM, active compounds read high
row,Structure (SMILES),TR-FRET ratio
1,Cc1nc(N2CCOCC2)c2c(C)c(C(=O)Nc3ccc(C(F)(F)F)cc3)sc2n1,1820
2,COc1ccc(S(=O)(=O)N2CCCCCC2)cc1C(=O)OCC(=O)Nc1cc(C)on1,2360 (active)
3,COc1ccc(C)cc1NC(=S)Nc1ccccc1SC,1550
4,COc1ccc(CCC(=O)OCC(=O)Nc2ccc(C)c(S(=O)(=O)N(C)C)c2)cc1,1760
5,CC(C)C(c1nnnn1C(C)(C)C)N1CCN(Cc2cccnc2)CC1 (centres undefined),1760
6,CC(OC(=O)c1ccc2ccccc2n1)C(=O)c1ccccc1 (centres undefined),1760
7,CSc1c(SCc2ccccc2)cnn(Cc2ccccc2)c1=O,2320 (active)
8,CCn1c(COc2ccccc2)nnc1SCC(=O)NCc1ccco1,1770
9,C/C(=N/OC(=O)c1cccc(C(F)(F)F)c1)c1cnccn1,1580
10,Cc1ccc(-c2cn3cc([N+](=O)[O-])ccc3n2)cc1,1970
11,CN(C)c1ccc(N/C=C/C(=O)C(F)(F)F)cc1,2320 (active)
12,CC1CCCN(S(=O)(=O)c2ccc(N(C(=O)c3cnccn3)C(C(=O)NC3CCCCC3)c3cccs3)cc2)C1 (centres undefined),1760
13,O=C(NNS(=O)(=O)c1ccc(F)cc1)c1cnccn1,1930
14,Cc1cc(NC(=O)CSc2nc3c(cc2C#N)CCCCC3)no1,1930
15,O=C(CO/N=C/c1ccccc1OC(F)F)NC1CCCC1,2060
16,CNc1[nH]ncc1[N+](=O)[O-],1620
17,C/C(=N/O)c1ccc(N2C(=O)C3C4C=CC(C3C2=O)C2C3C(=O)N(c5ccc(/C(C)=N/O)cc5)C(=O)C3C42)cc1 (centres undefined),1760
18,Cc1nc2ccccc2c(C)c1C(=O)c1ccc(F)cc1,1400
19,CS(=O)(=O)N(CC(=O)NC1CCCC1)Cc1ccc(F)cc1,1700
20,O=C(O)Cc1sc(-c2ccccc2)nc1-c1cccs1,2910 (active)
21,OCC1(CCc2ccccc2)CCN(Cc2ccc3nsnc3c2)CC1,2510 (active)
22,Cc1ccccc1CN(c1ccc(C(=O)NCC2CCCO2)cc1)S(C)(=O)=O (centres undefined),1760

row,Structure (SMILES),TR-FRET ratio
1,O=C(OCC(=O)N1CCOCC1)c1ccc(N2CCOCC2)c([N+](=O)[O-])c1,2030
2,CCc1cccc(C)c1NC(=O)COC(=O)Cc1ccsc1,1600
3,Cc1c(CN2CCCC(C(=O)c3cccc(Cl)c3)C2)c(=O)n(-c2ccccc2)n1C (centres undefined),1510
4,Cc1nn(C)c(C)c1S(=O)(=O)N1CCC(CO)(Cc2ccc(Cl)cc2)CC1,1980
5,COC(=O)C(C)N=Cc1ccccc1 (centres undefined),1960
6,CCOC(=O)Cc1csc(NC(=O)COc2ccc3c(C)cc(=O)oc3c2)n1,2450 (active)
7,CC1(C)C(C=C(Cl)Cl)C1C(=O)N(Cc1ccc(Cl)cc1)C1CCS(=O)(=O)C1 (centres undefined),1570
8,COc1ccc(S(=O)(=O)N(C)C)cc1NC(=O)CSc1ncccn1,1990
9,O=C(Nc1nnc(-c2ccco2)o1)c1ccc(S(=O)(=O)N2CCOCC2)cc1,1880
10,Cc1cccc(-c2nc3ccccc3c(=O)n2NC(=O)Cc2ccc(Cl)cc2)c1,1630
11,S=c1[nH]nc(COc2ccccc2)n1-c1ccccc1,1980
12,C=CCc1cccc2cc(C(=O)NC3CCCC3)c(=O)oc12,1900
13,CN1CCN(S(=O)(=O)c2cccc(C(=O)N3CCc4ccccc43)c2)CC1,1760
14,CCN(CC)Cc1nc2sc(C)c(C)c2c(=O)[nH]1,1970
15,CCCC(=O)OCC(=O)Nc1cc(Cl)ccc1[N+](=O)[O-],1580
16,S=c1[nH]nc(-c2ccccc2)n1/N=C/c1c[nH]c2ccccc12,1810
17,CCOC(=O)c1sc(-c2cccc([N+](=O)[O-])c2)cc1N,1540
18,CCC(CC)C(=O)N1CCN(c2cccc(C)c2C)CC1,1600
19,CCOc1ccc(CCNC(=O)CSc2cc(=O)n(C)c3ccc(Cl)cc23)cc1OCC,2230
20,CNc1nccc(-c2ccc(Cl)cc2)c1C#N,1880
21,CCC(=O)N1c2ccccc2NC2=C(C(=O)CCC2)C1c1ccco1 (centres undefined),1690
22,C=CCn1c(=NC(=O)c2ccc(S(=O)(=O)N3CCCC3)cc2)sc2cc(NC(C)=O)ccc21,1920

row,Structure (SMILES),TR-FRET ratio
1,Cc1nc2ccccc2n1CC(=O)N/N=C/c1cccnc1,1750
2,COc1ccc(/C=C(\C#N)C(=O)ONC2=NCCCCC2)cc1,1820
3,O=C(NCCCNc1ccc([N+](=O)[O-])cc1Cl)c1ccccc1F,1920
4,O=C(Nc1ccc([N+](=O)[O-])cc1)C1(c2ccccc2)CCOCC1,1740
5,COc1ccc(NC(=S)N2CCCC(CO)C2)c(OC)c1 (centres undefined),1690
6,CC(C)CCN1C(=O)c2ccc(C(=O)Nc3cccc(S(N)(=O)=O)c3)cc2C1=O,1840
7,O=C(COC(=O)c1ccc(F)cc1)Nc1nc2ccc([N+](=O)[O-])cc2s1,1760
8,Cc1ccccc1-c1n[nH]c(=S)n1C,1660
9,Cc1ccc(C(=O)NCC(=O)O)cc1S(=O)(=O)N1CCCCC1,1790
10,COCc1c(C(=O)N/N=C/C2CC=CCC2)nnn1-c1nonc1N (centres undefined),1650
11,COc1ccc(N2CCN(CCCNC(=O)C3CCN(S(=O)(=O)N4CCOCC4)CC3)CC2)cc1,1660
12,CC(=O)c1cccc(CN2CCC(CO)(Cc3ccccc3)CC2)c1,1590
13,O=C(CCC1CCCN(Cc2ccc(O)c(Cl)c2)C1)NCc1ccccc1F (centres undefined),1790
14,COC(=O)c1c(C)[nH]c(C)c1-c1ccc([N+](=O)[O-])cc1,1710
15,COc1cccc(NC(=O)c2ccc(S(=O)(=O)N(C)C)cc2)c1,1680
16,CCCOc1ccc(N/C=C/C(=O)C(C)(C)C)cc1,1770
17,CNS(=O)(=O)c1ccc(N2CCCC2=O)c([N+](=O)[O-])c1,1690
18,Cc1coc(C)c1C(=O)CC1(O)C(=O)N(C)c2ccc(Cl)cc21 (centres undefined),1870
19,Cc1ccccc1CC1(CO)CCCN(Cc2ccc3c(c2)OCCO3)C1 (centres undefined),1710
20,COc1ccc(/C=N/NC(=O)Cn2cc(C(F)(F)F)ccc2=O)cc1,1880
